Measurements taken from the supplement of paper PMC6555819.

Legend:
Assay in all cases: PBM binding z-score (relative to random genomic background probes); higher = stronger binding; sequences stand for … in GC…GCGATTGACAGCGTAGAATGAAGG
[1] = tested on: PPARg:RXRa DBDmut IVT, anti-RXR (DBD mutation: RXRa K156A/R161A, NR concentration 270 nM, RXRa partner concentration 90 nM)
Outline: (§1)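 Binding z-scores were set against random background probes. The data came from custom Agilent 4×180K protein-binding microarrays carrying double-stranded probes with 34-nt variable regions, incubated 1 h with ligand-free nuclear receptor dimers. Partner-specific antibodies detected binding, and scanned fluorescence was regression-normalized.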

[2] = tested on: PPARg:RXRa IVT, anti-PPARg (NR concentration 270 nM, RXRa partner concentration 90 nM)
Outline: as §1

[3] = tested on: PPARg DBDmut:RXRa IVT, anti-PPARg (DBD mutation: PPARg1 K132A/R137A, NR concentration 270 nM, RXRa partner concentration 90 nM)
Outline: as §1

[4] = tested on: PPARg DBDmut IVT, anti-PPARg (DBD mutation: PPARg1 K132A/R137A, NR concentration 270 nM)
Outline: as §1

[5] = tested on: PPARg homodimer (NR concentration 180 nM)
Outline: as §1

[6] = tested on: PXR:RXRa (NR concentration 270 nM, RXRa partner concentration 90 nM)
Outline: as §1

[7] = tested on: PXR homodimer (NR concentration 270 nM)
Outline: as §1

[8] = tested on: RARa:RXR (NR concentration 270 nM, RXRa partner concentration 90 nM)
Outline: as §1

[9] = tested on: RARa homodimer (NR concentration 270 nM)
Outline: as §1

[10] = tested on: RARb:RXRa (NR concentration 270 nM, RXRa partner concentration 90 nM)
Outline: as §1

Sequence	PBM binding z-score [1]	PBM binding z-score [2]	PBM binding z-score [3]	PBM binding z-score [4]	PBM binding z-score [5]	PBM binding z-score [6]	PBM binding z-score [7]	PBM binding z-score [8]	PBM binding z-score [9]	PBM binding z-score [10]
TCTTGTCGATCAACAGGAGGTTAAGAAAGATCGA	0.771	0.105	-0.14	-0.175	-0.727	0.727	-0.0541	0.726	0.067	0.397
TCTTGTAGAACAGCAGGTTAAGAAAGCTGGCCAA	1.67	0.554	-0.871	-0.593	-0.509	0.0552	-0.772	-0.0223	-1.16	0.0879
AGAACGAGGGCACGCTGAGTTGATATCAGAGTAG	4.16	3.89	0.683	-0.135	0.168	1.44	0.106	0.865	-0.122	2.5
GTAACGAGGGCAAAGTTGATAGCATCTGTCGACG	4.16	4.69	0.947	0.296	0.574	1.36	0.402	1.77	0.268	2.36
TTACCAAGGTGAAGGTCGCTGATCCCTCTGTAGA	1.76	3.41	-0.525	-0.735	0.05	0.966	-0.523	1.56	-0.643	2.5
CGTCCAAGGTCAAAGGGCAGTGAAGAGATGACGG	2.96	4.49	0.0203	0.196	2.9	4.98	1.24	6.27	1.01	5.36
TAGCCTAGGTCATTCTGGGGCCAGTATAGAAAGC	1.71	2.77	0.208	0.242	0.886	2.29	-0.248	2.76	-0.372	3.67
TCTAGCAGGCCAGCGGGTCACTCAAGAGGTACGG	0.972	1.03	-0.284	-0.723	0.406	1.12	-0.865	1.81	-0.465	1.81
GCTATTAGTTGAAAGGCCAACCGAATGATTCTCG	0.47	0.355	0.179	-0.242	0.874	0.178	-0.082	0.627	0.368	1.56
GGAACGAGTGCATTCGAGTTGATAGCATGGCGAT	-0.308	-0.6	-1.05	-0.767	-1.32	2.91	3.49	-0.0398	-1.2	-0.311
CCGAGTAGGTTATGGGGCATCCAGGCAACGGTGA	2.41	3.47	0.134	-0.392	0.993	-0.0112	-0.414	0.287	0.0576	0.965
TTACCATGGTGAGCTGAGGTCGTTGATCCAACTC	-0.23	0.397	-0.517	-0.449	-0.916	1.87	-0.0892	1.14	-0.905	0.272
CCTACTGGGGCAAGGTCATTGATCAGTCAAAGCA	4.91	5.97	1.59	0.39	4.67	3.88	1.04	4.17	0.391	3.5
CGTCCGAGGTCAGAGAGGTCAGTGAATGCCGAGT	3.24	4.09	-0.171	-0.203	4.74	6.53	12.4	5.71	0.718	5.23
TCATATAGGTAGAGGTGAAAGTCGAACGATATGA	2.29	2.16	2	0.275	0.614	0.78	0.269	1.22	0.173	1.31
CAGCCTAGGTCAGGGCCAGTATGGGAGGAACGTT	0.702	1.59	-1.71	-1.33	0.437	0.196	-0.864	0.839	-0.701	3.43
AGAACGAGGGCAATGACTTGATAGCACGGGTGGC	3.17	2.49	0.669	-0.215	0.348	0.345	0.000958	0.436	-0.218	2.11
AGAATGAGGTTATTAAGATCACGGAATTGCGGTC	3.48	3.23	1.05	1.25	1.1	1.55	1.01	1.86	0.114	1.43
GCTGCTAGGTCAACTGATGATCAGCTAAAGCTCG	4.79	4.29	-0.231	0.333	1.28	1.34	-0.82	2.48	-0.292	4.25
CAGCCTAGGTCAGGGCCAGTACAGGAGGAACGTT	1.35	1.58	-0.899	-1.34	0.93	0.659	-0.209	1.03	-0.614	3.42
TCAGATAGGTAATACAGGTGAAAGTCGGCATCTA	2.72	1.82	0.894	0.382	0.675	0.557	0.387	0.619	1.19	0.567
GTACCAAGGTGAATAGGTCTTTGATGAGTAGGCG	2.18	2.5	0.818	0.145	0.986	0.0831	0.119	0.721	0.436	1.36
TCATATAGGTAACAGGTGAAAGTCGGTGTGGTAA	5.02	4.81	0.985	1.02	1.4	0.896	0.535	0.876	1.18	1
